# According to the supplement of paper PMC4466140:
# B1: unnamed (peptide)
# chain: GLRRARYKFPGQQKI
# B2: unnamed (peptide)
# chain: KLSRGRYGLPLSSRP
# Assays:
# Test in all cases: SPOT peptide array binding signal intensity (averaged, normalized) (arbitrary units (background-subtracted, floor 0; scale differs between SH3 domains)); higher = stronger binding of the SH3 domain to the peptide
# AgAbp1 = target: AgAbp1
# Procedure: (§1)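 GST-tagged SH3 domains from S. cerevisiae (Sc), A. gossypii (Ag), C. albicans (Ca) and S. pombe (Sp) were incubated at 10 ug/ml overnight at 4 C on cellulose SPOT membranes carrying 292 synthetic 15-mer peptides mined from the S. cerevisiae proteome (cysteines replaced by serines). Binding was detected with anti-GST antibody, HRP secondary and chemiluminescence, quantified with Genespotter, and reported as normalized spot intensities averaged over biological replicates.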
# AgBbc1 = target: AgBbc1
# Procedure: as §1
# AgBem1-D1 = target: AgBem1-D1
# Procedure: as §1
# AgBzz1-D1 = target: AgBzz1-D1
# Procedure: as §1
# AgBzz1-D2 = target: AgBzz1-D2
# Procedure: as §1
# AgCyk3 = target: AgCyk3
# Procedure: as §1
# AgFus1 = target: AgFus1
# Procedure: as §1
# AgHof1 = target: AgHof1
# Procedure: as §1
# AgHse1 = target: AgHse1
# Procedure: as §1
# AgLsb1 = target: AgLsb1
# Procedure: as §1
# AgLsb4 = target: AgLsb4
# Procedure: as §1
# AgMyo5 = target: AgMyo5
# Procedure: as §1
# AgNbp2 = target: AgNbp2
# Procedure: as §1
# AgRvs167 = target: AgRvs167
# Procedure: as §1
# AgSho1 = target: AgSho1
# Procedure: as §1
# AgSla1-D1-D2 = target: AgSla1-D1-D2
# Procedure: as §1
# AgSla1-D3 = target: AgSla1-D3
# Procedure: as §1
# CaAbp1-D1 = target: CaAbp1-D1
# Procedure: as §1
# CaAbp1-D2 = target: CaAbp1-D2
# Procedure: as §1
# CaBbc1 = target: CaBbc1
# Procedure: as §1
# CaBem1-D1 = target: CaBem1-D1
# Procedure: as §1
# CaBzz1-D1 = target: CaBzz1-D1
# Procedure: as §1
# CaBzz1-D2 = target: CaBzz1-D2
# Procedure: as §1
# CaCyk3 = target: CaCyk3
# Procedure: as §1
# CaFus1 = target: CaFus1
# Procedure: as §1
# CaHof1 = target: CaHof1
# Procedure: as §1
# CaHse1 = target: CaHse1
# Procedure: as §1
# CaLsb1 = target: CaLsb1
# Procedure: as §1
# CaLsb4 = target: CaLsb4
# Procedure: as §1
# CaMyo5 = target: CaMyo5
# Procedure: as §1
# CaNbp2 = target: CaNbp2
# Procedure: as §1
# CaRvs167 = target: CaRvs167
# Procedure: as §1
# CaRvs167-3 = target: CaRvs167-3
# Procedure: as §1
# CaSho1 = target: CaSho1
# Procedure: as §1
# CaSla1-D1-D2 = target: CaSla1-D1-D2
# Procedure: as §1
# CaSla1-D3 = target: CaSla1-D3
# Procedure: as §1
# ScAbp1 = target: ScAbp1
# Procedure: as §1
# ScBbc1 = target: ScBbc1
# Procedure: as §1
# ScBem1-D1 = target: ScBem1-D1
# Procedure: as §1
# ScBzz1-D1 = target: ScBzz1-D1
# Procedure: as §1
# ScBzz1-D2 = target: ScBzz1-D2
# Procedure: as §1
# ScCyk3 = target: ScCyk3
# Procedure: as §1
# ScFus1 = target: ScFus1
# Procedure: as §1
# ScHof1 = target: ScHof1
# Procedure: as §1
# ScHse1 = target: ScHse1
# Procedure: as §1
# ScLsb1 = target: ScLsb1
# Procedure: as §1
# ScLsb2 = target: ScLsb2
# Procedure: as §1
# ScLsb3 = target: ScLsb3
# Procedure: as §1
# ScLsb4 = target: ScLsb4
# Procedure: as §1
# ScMyo3 = target: ScMyo3
# Procedure: as §1
# ScMyo5 = target: ScMyo5
# Procedure: as §1
# ScNbp2 = target: ScNbp2
# Procedure: as §1
# ScPex13 = target: ScPex13
# Procedure: as §1
# ScRvs167 = target: ScRvs167
# Procedure: as §1
# ScSho1 = target: ScSho1
# Procedure: as §1
# ScSla1-D1-D2 = target: ScSla1-D1-D2
# Procedure: as §1
# ScSla1-D3 = target: ScSla1-D3
# Procedure: as §1
# SpAbp1-D1 = target: SpAbp1-D1
# Procedure: as §1
# SpBbc1 = target: SpBbc1
# Procedure: as §1
# SpBzz1-D1 = target: SpBzz1-D1
# Procedure: as §1
# SpBzz1-D2 = target: SpBzz1-D2
# Procedure: as §1
# SpCyk3 = target: SpCyk3
# Procedure: as §1
# SpHof1 = target: SpHof1
# Procedure: as §1
# SpHof1-2 = target: SpHof1-2
# Procedure: as §1
# SpHof1-3 = target: SpHof1-3
# Procedure: as §1
# SpHse1 = target: SpHse1
# Procedure: as §1
# SpLsb1 = target: SpLsb1
# Procedure: as §1
# SpLsb4 = target: SpLsb4
# Procedure: as §1
# SpMyo1 = target: SpMyo1
# Procedure: as §1
# SpNbp2 = target: SpNbp2
# Procedure: as §1
# SpPex13 = target: SpPex13
# Procedure: as §1
# SpRvs167 = target: SpRvs167
# Procedure: as §1
# SpSla1-D1-D2 = target: SpSla1-D1-D2
# Procedure: as §1
# SpSla1-D3 = target: SpSla1-D3
# Procedure: as §1
binder,measurement,setting,value
B1,SPOT peptide array binding signal intensity,AgAbp1,36.5
same,SPOT peptide array binding signal intensity,AgBbc1,30
same,SPOT peptide array binding signal intensity,AgBem1-D1,75
same,SPOT peptide array binding signal intensity,AgBzz1-D1,22.5
same,SPOT peptide array binding signal intensity,AgBzz1-D2,26
same,SPOT peptide array binding signal intensity,AgCyk3,3
same,SPOT peptide array binding signal intensity,AgFus1,230
same,SPOT peptide array binding signal intensity,AgHof1,24.5
same,SPOT peptide array binding signal intensity,AgHse1,283
same,SPOT peptide array binding signal intensity,AgLsb1,17.2
same,SPOT peptide array binding signal intensity,AgLsb4,32.5
same,SPOT peptide array binding signal intensity,AgMyo5,2
same,SPOT peptide array binding signal intensity,AgNbp2,55
same,SPOT peptide array binding signal intensity,AgRvs167,5.67
same,SPOT peptide array binding signal intensity,AgSho1,22
same,SPOT peptide array binding signal intensity,AgSla1-D1-D2,228
same,SPOT peptide array binding signal intensity,AgSla1-D3,3
same,SPOT peptide array binding signal intensity,CaAbp1-D1,388
same,SPOT peptide array binding signal intensity,CaAbp1-D2,257
same,SPOT peptide array binding signal intensity,CaBbc1,91.5
same,SPOT peptide array binding signal intensity,CaBem1-D1,11
same,SPOT peptide array binding signal intensity,CaBzz1-D1,74.5
same,SPOT peptide array binding signal intensity,CaBzz1-D2,69
same,SPOT peptide array binding signal intensity,CaCyk3,20.5
same,SPOT peptide array binding signal intensity,CaFus1,254
same,SPOT peptide array binding signal intensity,CaHof1,1
same,SPOT peptide array binding signal intensity,CaHse1,11.5
same,SPOT peptide array binding signal intensity,CaLsb1,0.5
same,SPOT peptide array binding signal intensity,CaLsb4,13
same,SPOT peptide array binding signal intensity,CaMyo5,2.5
same,SPOT peptide array binding signal intensity,CaNbp2,140
same,SPOT peptide array binding signal intensity,CaRvs167,15.2
same,SPOT peptide array binding signal intensity,CaRvs167-3,105
same,SPOT peptide array binding signal intensity,CaSho1,254
same,SPOT peptide array binding signal intensity,CaSla1-D1-D2,75
same,SPOT peptide array binding signal intensity,CaSla1-D3,3
same,SPOT peptide array binding signal intensity,ScAbp1,36
same,SPOT peptide array binding signal intensity,ScBbc1,19
same,SPOT peptide array binding signal intensity,ScBem1-D1,24
same,SPOT peptide array binding signal intensity,ScBzz1-D1,19
same,SPOT peptide array binding signal intensity,ScBzz1-D2,22
same,SPOT peptide array binding signal intensity,ScCyk3,107
same,SPOT peptide array binding signal intensity,ScFus1,244
same,SPOT peptide array binding signal intensity,ScHof1,1.5
same,SPOT peptide array binding signal intensity,ScHse1,854
same,SPOT peptide array binding signal intensity,ScLsb1,8.25
same,SPOT peptide array binding signal intensity,ScLsb2,5
same,SPOT peptide array binding signal intensity,ScLsb3,63
same,SPOT peptide array binding signal intensity,ScLsb4,13
same,SPOT peptide array binding signal intensity,ScMyo3,2
same,SPOT peptide array binding signal intensity,ScMyo5,4.5
same,SPOT peptide array binding signal intensity,ScNbp2,167
same,SPOT peptide array binding signal intensity,ScPex13,8.5
same,SPOT peptide array binding signal intensity,ScRvs167,31
same,SPOT peptide array binding signal intensity,ScSho1,296
same,SPOT peptide array binding signal intensity,ScSla1-D1-D2,294
same,SPOT peptide array binding signal intensity,ScSla1-D3,5
same,SPOT peptide array binding signal intensity,SpAbp1-D1,196
same,SPOT peptide array binding signal intensity,SpBbc1,2
same,SPOT peptide array binding signal intensity,SpBzz1-D1,145
same,SPOT peptide array binding signal intensity,SpBzz1-D2,0.5
same,SPOT peptide array binding signal intensity,SpCyk3,6
same,SPOT peptide array binding signal intensity,SpHof1,180
same,SPOT peptide array binding signal intensity,SpHof1-2,5
same,SPOT peptide array binding signal intensity,SpHof1-3,199
same,SPOT peptide array binding signal intensity,SpHse1,268
same,SPOT peptide array binding signal intensity,SpLsb1,26
same,SPOT peptide array binding signal intensity,SpLsb4,56
same,SPOT peptide array binding signal intensity,SpMyo1,1
same,SPOT peptide array binding signal intensity,SpNbp2,120
same,SPOT peptide array binding signal intensity,SpPex13,16
same,SPOT peptide array binding signal intensity,SpRvs167,12.5
same,SPOT peptide array binding signal intensity,SpSla1-D1-D2,1
same,SPOT peptide array binding signal intensity,SpSla1-D3,13
B2,SPOT peptide array binding signal intensity,AgAbp1,34
same,SPOT peptide array binding signal intensity,AgBbc1,30
same,SPOT peptide array binding signal intensity,AgBem1-D1,37
same,SPOT peptide array binding signal intensity,AgBzz1-D1,59
same,SPOT peptide array binding signal intensity,AgBzz1-D2,55.5
same,SPOT peptide array binding signal intensity,AgCyk3,7.5
same,SPOT peptide array binding signal intensity,AgFus1,65
same,SPOT peptide array binding signal intensity,AgHof1,20.5
same,SPOT peptide array binding signal intensity,AgHse1,187
same,SPOT peptide array binding signal intensity,AgLsb1,63
same,SPOT peptide array binding signal intensity,AgLsb4,29
same,SPOT peptide array binding signal intensity,AgMyo5,≤ 0
same,SPOT peptide array binding signal intensity,AgNbp2,39
same,SPOT peptide array binding signal intensity,AgRvs167,4.33
same,SPOT peptide array binding signal intensity,AgSho1,6
same,SPOT peptide array binding signal intensity,AgSla1-D1-D2,41
same,SPOT peptide array binding signal intensity,AgSla1-D3,3.75
same,SPOT peptide array binding signal intensity,CaAbp1-D1,380
same,SPOT peptide array binding signal intensity,CaAbp1-D2,273
same,SPOT peptide array binding signal intensity,CaBbc1,101
same,SPOT peptide array binding signal intensity,CaBem1-D1,19
same,SPOT peptide array binding signal intensity,CaBzz1-D1,146
same,SPOT peptide array binding signal intensity,CaBzz1-D2,100
same,SPOT peptide array binding signal intensity,CaCyk3,6.5
same,SPOT peptide array binding signal intensity,CaFus1,86
same,SPOT peptide array binding signal intensity,CaHof1,0.5
same,SPOT peptide array binding signal intensity,CaHse1,2
same,SPOT peptide array binding signal intensity,CaLsb1,1.5
same,SPOT peptide array binding signal intensity,CaLsb4,37
same,SPOT peptide array binding signal intensity,CaMyo5,2
